Most compounds without a hit are left out; they make up all but 14% or so of the library.
Pf growth 48h = Primary qHTS for delayed death inhibitors of the malarial parasite plastid, 48 hour incubation; Potency, µM (highest dose often 28.7 µM), hits mostly inhibitors; 310,000 compounds, 5.9% hits; P. falciparum luciferase growth in erythrocytes, 48 h
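In quantitative HTS format, infected erythrocytes bearing luciferase-reporter parasites were treated for a single generation at 37 C. Luminescence after adding detection reagent served as the growth measure.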
HCMV antiviral = qHTS Assay for inhibitors of the human cytomegalovirus (HCMV); activity change, negative = inhibition, % at 57.5 µM; 410,000 compounds, 4.5% hits; HFF cells, HCMV-luciferase reporter, 72 h; stronger effect = lower value; in the data active = activity change below about -60%; inconclusive = no clear call, values can overlap the other calls; inactive = above about -39%
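Two-dose cell screen: HFF monolayers treated with compounds and infected with luciferase-expressing HCMV at 1 PFU/cell, 72 h at 37C, then lysed for luciferase measurement.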
HCV inh = qHTS Assay for Inhibitors of Hepatitis C Virus (HCV) | Huh7.5.1 HCVcc-Cre infection, luciferase reporter, 44 h | Potency, µM (highest dose often 41.8 µM), hits mostly inhibitors | 340,000 compounds, 3.4% hits | AID 651820, 2012
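HCVcc-Cre virus at an moi near 0.5 was added right after compound to cells cultured 4 h from seeding (1,000 cells/well). Luciferase activity was determined 44 h later, 15 min after substrate addition at RT.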
LASV entry inh = qHTS for Inhibitors of binding or entry into cells for Lassa Virus; 300,000 compounds, 1.2% hits; Lassa virus pseudotype entry inhibition, cell reporter; Potency, µM (doses to about 37.9 µM), hits mostly inhibitors; AID 540256, 2011; calls by dose curve; tested in HEK293 cells; also: nearly all actives have a fitted effect of over 50% in size
MARV entry inh = qHTS for inhibitors of binding or entry into cells for Marburg Virus; 300,000 compounds, 1.8% hits; Potency, µM (doses to about 37.8 µM), most hits filed as inhibitors; Marburg virus pseudotyped entry inhibition, cell reporter; calls by dose curve; tested in HEK293 cells
Pf growth 96h = Primary qHTS for delayed death inhibitors of the malarial parasite plastid, 96 hour incubation. P. falciparum luciferase reporter growth, 96 h. 320,000 compounds, 6.9% hits. Potency, µM (titrated, usually from 28.7 µM), usual class: inhibitors. AID 504834, 2011
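Two-generation exposure (96 h) targets delayed-death phenotype. Reporter parasites carrying integrated firefly luciferase, in red cells at 2% hematocrit and 0.05% parasitemia final, kept at 37 C, 5% CO2; luminescence loss indicates inhibition.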
Hits are given with their value; n = inactive; u = inconclusive; x = no result given; [ ] = dose if it differs, or a comment. Unless noted, calls follow the shape of the dose curve; as a rule, active = well fitted inhibition curve with a large enough effect; inconclusive = small, poorly fitted or top-dose-only effect, or another doubt; inactive = no such curve, though single readings can be large or run the other way.

SMILES	Pf growth 48h	HCMV antiviral	HCV inh	LASV entry inh	MARV entry inh	Pf growth 96h
O=S(=O)(c1ccccc1)N1CCN(C(=S)Nc2ccc(F)cc2)CC1	u	n	n	n	n	u
Cn1c(=O)cc(Nc2ccccc2)c2c(=O)n(-c3ccccc3)c(=O)n(-c3ccccc3)c21	6.57µM	n	n	n	n	4.65µM
Cc1ccc(C)c(CN2C(=O)c3ccccc3S(=O)c3ccc(C(=O)N4CCN(c5ccccc5F)CC4)cc32)c1 (configuration not stated)	x	n	x	u	u	x
Cc1ccc(S(=O)(=O)N2c3ccccc3NC(=O)C2CC(=O)Nc2ccccc2)cc1 (configuration not stated)	u	n	n	n	n	12µM
COc1cc(CN(C2CCCCC2C)S(=O)(=O)c2ccc(S(=O)(=O)NC3CC3)cc2)cc(OC)c1OC (configuration not stated)	8.28µM	n	n	u	10.3µM	n
Cc1cc(OCC(=O)N2CCC(C(=O)O)(c3ccccc3)CC2)c2c(C)cc(=O)oc2c1	n	n	n	x	x	n
Brc1cccc(OCCCCn2cncn2)c1	n	n	n	x	x	n
Cc1cc(C(=O)Nc2c(C)nn(Cc3c(Cl)cccc3Cl)c2C)no1	n	-62	n	5.8µM	2.6µM	n
O=C(NCCCc1ccccc1)c1c(O)nc2sccn2c1=O	u	-63.9	n	n	n	u
CC(C)CN1CCNC(=O)C1CC(=O)NCCc1ccc(C(F)(F)F)cc1 (configuration not stated)	n	-101	n	n	n	n
NC(=O)c1nsc(C(=O)N(c2ccccc2)C(C(=O)NC2CCCC2)c2ccc3ncccc3c2)c1N (configuration not stated)	u	u	u	x	n	u
O=C(COc1ccccc1)Nc1ccc(S(=O)(=O)NCc2ccco2)cc1	n	n	u	23.1µM	u	u
COCCn1c(SC(C)C(=O)NCC2CCCO2)nc2scc(-c3ccc(F)cc3)c2c1=O (configuration not stated)	13µM	n	u	n	u	u
Cc1onc(-c2ccccc2)c1C(=O)Nc1ccc(OC(C)C)cc1	n	n	n	x	x	n
COC(=O)Cc1ccc(NC(=S)N2CCN(c3cc(Cl)ccc3C)CC2)cc1	n	-70	10µM	n	u	u
Nc1cc(OC(=O)c2c(F)cccc2Cl)nn1S(=O)(=O)c1ccccc1	n	n	n	n	u	10µM
CC(C)(C)[C@H]1C=C(C(=O)NCc2nc3ccccc3[nH]2)O[C@@H](OCCCCO)C1	u	n	n[8.37 µM]	x	x	10µM
Clc1ccc(-c2c[n+](Cc3ccc(Cl)c(Cl)c3)c3n2CCC3)cc1	u	x	n	x	x	u
COc1ccc2cc(C3=CC(=O)CC(C)(C)C3=O)ccc2c1	x	n	x	x	x	x
CC1CCN(CC(O)COCCC23CC4CC(CC(C4)C2)C3)CC1 (configuration not stated)	x	-74.6	35.5µM	u	6.51µM	u
O=C(COc1ccccc1Cl)Nc1ccc(Cl)cn1	n	n	n	u	n	10.4µM
CC(OC(=O)Cc1c[nH]c2ccccc12)C(=O)NC1(C#N)CCCCC1 (configuration not stated)	n	n	n	x	x	n
CC(C)(C)Nc1nc(OCC#N)nc(N2CCCCC2)n1	u	u	u	x	x	n
COC(=O)c1c(C(=O)OC)n(CCCN)c2ccc(C)cc12	u	n	u	u	8.2µM	u
CC(C)CC(NC(=O)OC(C)(C)C)c1cn([C@@H](Cc2ccc(O)cc2)C(=O)N2CCN(C(=O)OC(C)(C)C)CC2)nn1 (some centres not stated)	u	n	n	x	x	4.7µM
SMILES	Pf growth 48h	HCMV antiviral	HCV inh	LASV entry inh	MARV entry inh	Pf growth 96h
O=c1c(F)cn([C@H]2CCCO2)c(=O)n1Cc1ccccc1Cl	x	x	x	x	n	x
O=C(CN1CCN(C(=O)c2ccccc2)CC1)Nc1cccc(S(=O)(=O)N2CCCC2)c1	u	n	n	n	n	u
Cc1ccc(C(C)C)c(OCC(=O)NC2CCN(C)CC2)c1	n	n	n	x	x	n
CCOC(=O)CNC(=O)N(C)[C@H]1C[C@H]2c3[nH]c4ccccc4c3CCN2C(=O)[C@H]1[C@H](C)O	x	n	x	x	x	x
COc1ccc2c(c1)c(CC(=O)OCC(=O)N(C)C)c(C)n2C(=O)c1ccc(Cl)cc1	n	n	n	u	25.1µM	n
O=C(NCCNC(=O)c1cc(OCC(F)(F)F)ccc1OCC(F)(F)F)Nc1ccccc1	n	n	u	n	u	u
CCOc1cc(S(=O)(=O)Nc2ccccc2CC)ccc1Cl	n	n	10µM	n	n	x
COc1ccccc1NC(=O)NCc1ccco1	n	n	u	u	n	n
CC(C)c1nn2c(=O)cc(COC(=O)CNC(=O)c3ccccc3Cl)nc2s1	x	n	x	n	x	x
Cc1cc(C)nc(-n2nc(C)c(Br)c2Nc2ccc(Br)cc2)n1	3.7µM	n	n	n	n	x
COc1ccc(CN(C2CCCCC2C)S(=O)(=O)c2ccc(S(=O)(=O)N(C)C)cc2)cc1OC (configuration not stated)	13.1µM	-79.2	n	u	u	u
CCOC(=O)N1CCN(C(=O)c2ccc3c(=O)n(Cc4ccc(Cl)cc4)c(=S)[nH]c3c2)CC1	n	n	n	n	u	n
C=CCOc1cccc(/C=N/NC(=O)C(OC)c2ccccc2)c1 (configuration not stated)	n	n	n	n	n	13µM
O=C(COC(=O)Cc1ccc(S(=O)(=O)N2CCOCC2)s1)Nc1ccc(F)cc1F	x	n	n	n	n	x
CC(=O)N1c2c(cc(Br)cc2S(=O)(=O)N2CCN(c3ccccc3F)CC2)CC1C (configuration not stated)	u	-67.2	u	x	u	11.7µM
Cc1ccc(NC(=O)c2sc3ccccc3c2Cl)nc1	n	n	n	5.8µM	u	n
COc1ccc(Cn2cc(CN3CCc4onc(-c5ccccc5OC)c4C3=O)nn2)cc1	x	n	x	x	x	x
COC(=O)c1cc(NC(=O)CN(c2ccccc2OC)S(=O)(=O)c2ccccc2)ccc1Cl	10µM	n	u	u	u	n
Cc1ccc(Sc2nc(C)c([N+](=O)[O-])c(C)c2C#N)cc1	u	-70	n	n	n	u
CC1CCN(S(=O)(=O)c2ccc3c(c2)oc(=O)n3CC(=O)N2CCCCC2)CC1	x	n	x	n	n	x
O=C(C[C@H]1CC[C@@H]2[C@H](COC[C@@H](O)CN2Cc2ccc(Cl)cc2)O1)NCCc1ccccc1	x	n	x	x	x	x
COc1ccc(NC(=O)C2CCCNC2=O)cc1 (configuration not stated)	n	n	n	x	x	6.6µM
CC(=O)c1ccc(NC(=O)C2CCCNC2=O)cc1 (configuration not stated)	n	n	n	n	u	5.2µM
CCOC(=O)/C(=C\c1ccc(Cl)cc1)c1nc2sc(C)c(C)c2c(=O)[nH]1	u	-75	u	u	u	u
CCOc1ccc(-c2n[nH]c3c2C(c2cccs2)N(c2ccc(Br)cc2)C3=O)cc1 (configuration not stated)	x	-98.6	x	u	u	x
Cc1nn(C)cc1C1C(C#N)=C(N)N(c2ccc(F)c([N+](=O)[O-])c2)C2=C1C(=O)CCC2 (configuration not stated)	u	n	n	n	n	9.3µM

Screens (PubChem BioAssay)
